Compound activity: PubChem, Broad Institute
Shh pathway inh: blocks Sonic Hedgehog signaling; Shh-LIGHT2 Gli-luciferase reporter, 30 h; inhibition, % (no concentration beside the values); hit rate 2.1% among 22,000; AID 2313;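 active means mean inhibition across valid replicates above about 65%, limit read from the data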;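 further: pathway switched on by Shh-conditioned medium diluted 1 in 25 in low serum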
PD-1 reverse act: reversal of PD-1 mediated T-cell inhibition | primary human CD4 T cells, PD-L1 beads, CellTiter-Glo 96 h | activation, % (no concentration beside the values) | 29,000 tested, under 10 active; call rule not given here
MITF inh: blocks MITF activity; AID 2240; TRPM1 promoter luciferase, luminescence, 24 h; hit rate 0.28% among 37,000; inhibition, % (no concentration beside the values); in the data active means inhibition above about 85%;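 further: human melanocyte line stably carrying TRPM1 promoter luciferase reporter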
NOMO-1 viab: STK33 inhibitor candidate reducing NOMO-1 cell viability. NOMO-1 AML viability, CellTiter-Glo luminescence, 72 h. inhibition, % (no concentration beside the values). hit rate 7.5% among 37,000. AID 2330; in the data active means inhibition above about 80%
Hits are given with their value; i = inactive; nt = not tested or not shown. Rows were chosen to be rich in hits. Some 8.1% of all compounds tested hit in one or more screens of this group.

SMILES | Shh pathway inh | PD-1 reverse act | MITF inh | NOMO-1 viab
C[C@H](CO)N1C[C@H](C)[C@H](CN(C)C(=O)Nc2ccc3c(c2)OCO3)Oc2ccc(NC(=O)Nc3ccc(C(F)(F)F)cc3)cc2C1=O | i | i | i | 99
C[C@@H]1CN([C@H](C)CO)C(=O)Cc2cc(NC(=O)Nc3ccccc3)ccc2O[C@H]1CN(C)Cc1ccc(-c2ccccc2)cc1 | i | i | i | i
CCc1cccc(OCC(=O)Nc2sc3c(c2C(N)=O)CCCC3)c1 | nt | i | i | i
COc1ccc(CN(C)C[C@H]2Oc3c(NC(=O)Nc4ccc(OC)cc4)cccc3C(=O)N([C@H](C)CO)C[C@@H]2C)cc1 | i | i | i | i
C[C@@H]1CN([C@H](C)CO)C(=O)c2cc(NC(=O)Nc3ccccc3)ccc2O[C@@H]1CN(C)Cc1ccc(C(F)(F)F)cc1 | nt | i | i | i
C[C@@H]1CN([C@H](C)CO)C(=O)c2cc(NC(=O)Nc3ccccc3)ccc2O[C@H]1CN(C)Cc1ccc(C(F)(F)F)cc1 | i | i | i | 99
O=C(CSc1nc2ccccc2c(=O)n1-c1ccc(Br)cc1)Nc1cccc(F)c1 | nt | i | i | i
Cc1cc(C(=O)N(c2ccccc2)C(C)C2CC2)c(Cl)cc1Cl (centres undefined) | i | i | i | 134
Cc1ccc(S(=O)(=O)N(C)C[C@@H]2Oc3c(NC(=O)C4CCCCC4)cccc3C(=O)N([C@H](C)CO)C[C@@H]2C)cc1 | 70 | i | i | i
O=C(CCN1C(=O)C2C3C=CC(C4CC34)C2C1=O)Oc1cccc2cccnc12 (centres undefined) | nt | i | i | 121
CC(C)(C)c1ccc(OC(=O)CCN2C(=O)C3C4C=CC(C5CC45)C3C2=O)cc1 (centres undefined) | nt | i | i | i
O=C(CSc1nc2cc3ccccc3cc2[nH]1)Nc1ccccc1Cl | nt | nt | i | 108
Cc1noc(C)c1NC(=O)Nc1ccc2c(c1)C(=O)N([C@H](C)CO)C[C@H](C)[C@@H](CN(C)S(=O)(=O)c1c(C)noc1C)OCCCC[C@@H](C)O2 | i | i | i | i
O=C(COc1cccc(NC(=O)c2ccc([N+](=O)[O-])cc2)c1)c1ccc(Br)cc1 | nt | nt | i | i
COc1ccc(S(=O)(=O)Nc2ccc3c(c2)CC(=O)N([C@H](C)CO)C[C@@H](C)[C@H](CN(C)Cc2ccc(Cl)c(Cl)c2)O3)cc1 | i | i | i | 112
CSCC(NS(=O)(=O)c1ccc(Br)cc1)C(=O)O (centres undefined) | nt | i | i | i
CC(=O)N[N+]1=C(N)c2ccccc2C1 | i | i | i | i
CCCCC/C=C\C/C=C\CCCCCCCC(=O)OC(CO)COP(=O)(O)OCC[N+](C)(C)C (centres undefined) | i | nt | nt | nt
CC(=O)c1cccc(NC(=O)NCc2cnn(C)c2)c1 | nt | i | i | i
COC(=O)CC(O)(CCCC(C)(C)O)C(=O)O[C@@H]1C(OC)=C[C@]23CCCN2CCc2cc4c(cc2[C@@H]13)OCO4 (some centres undefined) | 103.7 | i | 93.4 | 98.8
CC(=O)c1ccc(NC(=O)CN(C)S(=O)(=O)c2ccc(C)cc2)cc1 | nt | i | i | i
CC(=O)OC[C@]12[C@H](OC(C)=O)[C@H](OC(C)=O)[C@@H]3[C@@H](OC(C)=O)[C@@]14O[C@@]3(C)COC(=O)c1ncccc1CC[C@H](C)C(=O)O[C@@H]([C@H](O)[C@@H]2OC(=O)c1ccccc1)[C@]4(C)O | i | i | i | 117.1
COc1ccc(OC)c(NC(=O)CSc2nnnn2-c2ccccc2)c1 | nt | i | i | i
C=CCc1ccc(O[C@@H]2O[C@H](CO[C@@H]3O[C@@H](C)[C@H](O)[C@@H](O)[C@H]3O)[C@@H](O)[C@H](O)[C@H]2O)c(O)c1 | i | i | i | i
COc1ccc(S(=O)(=O)Nc2ccc3c(c2)C(=O)N([C@H](C)CO)C[C@@H](C)[C@@H](CN(C)Cc2ccc(Oc4ccccc4)cc2)O3)cc1 | 68 | i | i | 111
SMILES | Shh pathway inh | PD-1 reverse act | MITF inh | NOMO-1 viab
CC(C)NC(=O)Nc1cccc2c1O[C@@H](CN(C)Cc1ccc(C(=O)Nc3ccccc3N)cc1)[C@@H](C)CN([C@@H](C)CO)C2=O | nt | i | i | 141
O=C1/C(=C/c2ccc(O)cc2)SC(=S)N1CCc1ccccc1 | nt | i | i | 102
COc1cc2c(NC(C)=O)c(CN(C)C)oc2c(Cl)c1Cl | nt | i | i | i
N#Cc1c(SCC(=O)c2ccc(F)cc2)nsc1SCC(=O)c1ccc(F)cc1 | 81 | i | i | i
COc1ccc(Cl)cc1N(CC(=O)N1CCN(c2cccc(Cl)c2)CC1)S(C)(=O)=O | nt | i | i | i
O=C(CC1(O)C(=O)N(Cc2cccc3ccccc23)c2ccccc21)c1ccccc1[N+](=O)[O-] (centres undefined) | nt | i | i | 114
CCn1c(SCC(=O)Nc2ccccc2OC)nnc1-c1ccc(N)cc1 | nt | i | i | i
O=c1[nH]c2ccccc2n1CCCSc1nnc2c(n1)[nH]c1ccccc12 | nt | nt | i | i
Cc1ccc(S(=O)(=O)Nc2cccc3c2O[C@@H](CN(C)Cc2ccc(-c4ccccc4)cc2)[C@@H](C)CN([C@@H](C)CO)C3=O)cc1 | i | i | i | 91
COc1ccc(CN(C)C[C@@H]2Oc3c(NC(=O)Nc4ccc(C(F)(F)F)cc4)cccc3C(=O)N([C@H](C)CO)C[C@H]2C)cc1 | i | i | i | 104.5
C[C@@H]1CCCCO[C@@H](CN(C)Cc2ccc(C(=O)Nc3ccccc3N)cc2)[C@@H](C)CN([C@H](C)CO)C(=O)c2cc(NS(=O)(=O)c3ccc(F)cc3)ccc2O1 | nt | i | i | 141
Oc1c(C(c2ccncc2)N2CCCC2)ccc2cccnc12 (centres undefined) | i | i | i | 143.2
CCC(Sc1nnnn1-c1ccccc1)C(=O)Nc1sc2c(c1C#N)CCCC2 (centres undefined) | 68 | i | i | i
COc1ccc(NC(=O)CSc2nccc(=O)[nH]2)cc1Cl | nt | i | i | i
COC(=O)c1ccccc1NC(=O)CN(c1ccc(C)c(Cl)c1)S(C)(=O)=O | nt | i | i | i
CS(=O)(=O)N(CC(=O)O)c1cc(Cl)c(Cl)cc1Cl | nt | nt | i | i
Cc1ccc(S(=O)(=O)N(C)C[C@@H]2Oc3c(NS(=O)(=O)c4c(C)noc4C)cccc3C(=O)N([C@@H](C)CO)C[C@@H]2C)cc1 | 89 | nt | i | i
COC(=O)c1ccc(NC(=O)CN(c2ccccc2Br)S(C)(=O)=O)cc1 | nt | i | i | i
CC(C)NC(=O)Nc1ccc2c(c1)CC(=O)N([C@@H](C)CO)C[C@H](C)[C@@H](CN(C)Cc1ccc(-c3ccccc3)cc1)O2 | i | i | i | i
O=C(CCN1C(=O)C2C3C=CC(C3)C2C1=O)Oc1cccc2cccnc12 (centres undefined) | nt | i | i | 113
CCOC(=O)CC1=Nn2c(nnc2-c2cccs2)SC1 | i | i | i | i
COc1ccc(NC(=O)Nc2cccc3c2O[C@H](CN(C)Cc2ccc(C(=O)Nc4ccccc4N)cc2)[C@@H](C)CN([C@@H](C)CO)C3=O)cc1 | nt | i | i | 128
